# Test results: ChEMBL document CHEMBL1201862, “PubChem BioAssay data set” (2004)
# Among all 390,000 compounds or so, about 1,400 (0.36%) were called active. Not shown: some 2% with an inconclusive outcome. The calls are words filed in the database; no cut-off is given here. This excerpt belongs to a sample that is enriched for actives.
# Target: Flap endonuclease 1 (Homo sapiens) (UniProt P39748)
# Assay: qHTS Assay for the Inhibitors of Human Flap endonuclease 1 (FEN1). [Related pubchem assays (depositor defined):AID488813]
# Type: functional
# Sequence of Flap endonuclease 1 (Homo sapiens) (P39748 whole entry): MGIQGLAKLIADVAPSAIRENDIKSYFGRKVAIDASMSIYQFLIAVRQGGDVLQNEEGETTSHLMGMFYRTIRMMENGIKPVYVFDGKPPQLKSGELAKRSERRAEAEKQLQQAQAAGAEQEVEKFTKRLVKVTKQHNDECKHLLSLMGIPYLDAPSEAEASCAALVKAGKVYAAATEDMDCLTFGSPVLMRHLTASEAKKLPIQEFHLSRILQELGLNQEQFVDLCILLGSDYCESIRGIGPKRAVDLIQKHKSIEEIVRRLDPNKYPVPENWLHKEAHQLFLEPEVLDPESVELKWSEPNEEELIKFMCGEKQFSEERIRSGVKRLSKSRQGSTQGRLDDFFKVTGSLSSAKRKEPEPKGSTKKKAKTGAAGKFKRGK
row,SMILES,Potency
1,Cc1ccc(C)c(NC(=O)CN(C)C(=O)C2COc3ccccc3O2)c1 (stereo not drawn),inactive
2,CC(=O)c1ccc(NC(=O)NNS(=O)(=O)c2ccc([N+](=O)[O-])cc2)cc1,inactive
3,CC(N)(Cc1ccc(O)c(O)c1)C(=O)O (stereo not drawn),2380 nM (active)
4,ICCCCN1C=S(CI)c2ccccc21 (stereo not drawn),50100 nM (active)
5,C=CCN1C2CCCC1CC(N=C(S)Nc1cccc(OC)c1)C2 (stereo not drawn),inactive
6,Nc1nc2ccc(OC(F)(F)F)cc2s1,inactive
7,CCOC(=O)CN1C(=O)N[C@@H](c2cccc(C(F)(F)F)c2)C(C(=O)OC)=C1C,inactive
8,NCC(O)c1ccc(O)c(O)c1 (stereo not drawn),2990 nM (active)
